Measured values as given in PubChem BioAssay AID624301 (The Scripps Research Institute Molecular Screening Center, 2012).
Activity calls are given as the source filed them.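 Rule for the calls: active = relative activity ratio in the reporter plus Dax-1 wells above 5 or under 0.1 at any tested dose; inactive = ratio stays between 0.1 and 5 at every dose.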

Target: DAX1 (UniProt P51843)
Experiment: DAX1 inhibitors in Gal4 CAT reporter cells – cell-based, CAT activity, absorbance, powder samples, DAX1 inhibitor project, dose response (AID 624301)
Conditions: HEK293 Gal4-DAX1 CAT reporter, ELISA absorbance; CAT reporter with DAX1, at 100 µM (top of the series)

DAX1, sequence (P51843 whole entry, looked up, the tested form may be a part): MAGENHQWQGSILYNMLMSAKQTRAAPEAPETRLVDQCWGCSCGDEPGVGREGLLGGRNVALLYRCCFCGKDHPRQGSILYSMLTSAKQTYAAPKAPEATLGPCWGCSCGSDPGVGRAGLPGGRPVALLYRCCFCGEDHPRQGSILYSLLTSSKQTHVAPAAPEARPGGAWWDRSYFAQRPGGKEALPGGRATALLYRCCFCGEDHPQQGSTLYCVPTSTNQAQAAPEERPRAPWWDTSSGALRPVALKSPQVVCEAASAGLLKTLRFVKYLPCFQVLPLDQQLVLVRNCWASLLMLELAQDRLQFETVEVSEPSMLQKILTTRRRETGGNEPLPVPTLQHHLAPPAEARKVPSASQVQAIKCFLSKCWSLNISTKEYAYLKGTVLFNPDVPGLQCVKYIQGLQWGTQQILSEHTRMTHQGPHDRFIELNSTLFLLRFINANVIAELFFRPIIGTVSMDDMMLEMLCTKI

Row | Compound | outcome
1 | Cn1c(=O)n(C)c2cc(C(=O)Nc3ccc4c(c3)OCCO4)ccc21 | inactive
2 | Cn1c(=O)n(C)c2cc(C(=O)Nc3ccc4c(c3)OCO4)ccc21 | inactive
